# Key:
# [1] = tested on: LEGO organoid PTCC (PTEN-/-; TP53-/-; CDKN2A-/-; CDKN2B-/-); assay: bioluminescence (viable cell) signal fold change after vs before treatment, normalised to DMSO (ratio); higher = more tumour cell growth / less inhibition; details: 10 µM; treatment time 6 days
# Protocol: (§1)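 Luc2-labelled iPSC-derived glioblastoma-like organoids (LEGOs, genotypes PT = PTEN-/-;TP53-/-, PTCC = plus CDKN2A/B-/-, PTN = plus NF1-/-) were treated with 10 uM drug for 6 days (applied every other day) at 37 C. Bioluminescence imaging was done before treatment and 2 days after the last dose. BLI signals were normalised to the DMSO control on the same day and then to the pre-treatment signal (N=3).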
# [2] = tested on: LEGO organoid PTN (PTEN-/-; TP53-/-; NF1-/-); assay: as above; details: 10 µM; treatment time 6 days
# Protocol: as §1
SMILES,bioluminescence [1],bioluminescence [2]
Nc1nc(NC2CC2)c2ncn([C@H]3C=C[C@@H](CO)C3)c2n1 [Abacavir],1.46,3.33
CC1(C)O[C@@H]2[C@@H](CO[C@@]3(COS(N)(=O)=O)OC(C)(C)O[C@@H]23)O1 [Topiramate],1.62,5.65
CN[C@H](CC(C)C)C(=O)N[C@H]1C(=O)N[C@@H](CC(N)=O)C(=O)N[C@H]2C(=O)N[C@H]3C(=O)N[C@H](C(=O)N[C@H](C(=O)O)c4cc(O)cc(O)c4-c4cc3ccc4O)[C@H](O)c3ccc(c(Cl)c3)Oc3cc2cc(c3O[C@@H]2O[C@H](CO)[C@@H](O)[C@H](O)[C@H]2O[C@H]2C[C@](C)(N)[C@H](O)[C@H](C)O2)Oc2ccc(cc2Cl)[C@H]1O [Vancomycin],0.957,0.868
COC(c1ccccc1)(c1ccccc1)[C@H](Oc1nc(C)cc(C)n1)C(=O)O [Ambrisentan],1.39,1.08
CN1[C@@H]2CC[C@H]1C[C@@H](OC(c1ccccc1)c1ccccc1)C2.CS(=O)(=O)O [Benztropine mesylate],0.793,0.419
CC1COc2c(N3CCN(C)CC3)c(F)cc3c(=O)c(C(=O)O)cn1c23 (configuration not stated) [Ofloxacin],2.88,1.19
CCC(=O)NCC[C@@H]1CCc2ccc3c(c21)CCO3 [Ramelteon],1.56,2.06
CC(=O)NCCCS(=O)(=O)[O-].CC(=O)NCCCS(=O)(=O)[O-].[Ca+2] [Acamprosate calcium],0.374,1.11
CC1=C(CC(=O)O)c2cc(F)ccc2/C1=C\c1ccc(S(C)=O)cc1 (configuration not stated) [Sulindac],1.38,1.47
Nc1ccn([C@@H]2CS[C@H](CO)O2)c(=O)n1 [Lamivudine],0.674,1.2
Cl.O=C1c2cccc3c2[C@H](CCC3)CN1[C@@H]1CN2CCC1CC2 [Palonosetron hydrochloride],0.952,1.4
CCCCCOC(=O)Nc1nc(=O)n([C@@H]2O[C@H](C)[C@@H](O)[C@H]2O)cc1F [Capecitabine],1.71,6.04
CC(C)Nc1cccnc1N1CCN(C(=O)c2cc3cc(NS(C)(=O)=O)ccc3[nH]2)CC1.CS(=O)(=O)O [Delavirdine mesylate],0.912,1.76
O=C(CCCN1CCC(O)(c2ccc(Cl)cc2)CC1)c1ccc(F)cc1 [Haloperidol],0.956,0.771
CS(=O)(=O)CCNCc1ccc(-c2ccc3ncnc(Nc4ccc(OCc5cccc(F)c5)c(Cl)c4)c3c2)o1 [Lapatinib],0.878,1.93
Cl.Cc1ccsc1\C(=C\CCN1CCC[C@H](C1)C(O)=O)c1sccc1C [Tiagabine hydrochloride],2.4,0.83
C[C@@H](O[C@H]1OCCN(Cc2nc(=O)[nH][nH]2)[C@H]1c1ccc(F)cc1)c1cc(C(F)(F)F)cc(C(F)(F)F)c1 [Aprepitant],0.644,1.21
CN(C)CCc1c[nH]c2ccc(C[C@H]3COC(=O)N3)cc12 [Zolmitriptan],1.52,1.34
CN=C(NC#N)NCCSCc1nc[nH]c1C [Cimetidine],2.25,1.65
CCCCC1C(=O)N(c2ccccc2)N(c2ccccc2)C1=O [Phenylbutazone],1.76,2.68
CO/N=C(\C(=O)N[C@@H]1C(=O)N2C(C(=O)[O-])=C(CSc3nc(=O)c([O-])nn3C)CS[C@H]12)c1csc(N)n1.CO/N=C(\C(=O)N[C@@H]1C(=O)N2C(C(=O)[O-])=C(CSc3nc(=O)c([O-])nn3C)CS[C@H]12)c1csc(N)n1.O.O.O.O.O.O.O.[Na+].[Na+].[Na+].[Na+] [Ceftriaxone sodium],1.62,2.01
Cl.Clc1cccc(Cl)c1NC1=NCCN1 [Clonidine hydrochloride],1.29,0.76
OC(Cn1cncn1)(Cn1cncn1)c1ccc(F)cc1F [Fluconazole],0.967,1.54
Cc1[nH]c(=O)c(C#N)cc1-c1ccncc1 [Milrinone],1.63,1.34
CS(=O)(=O)c1ccc(C(=O)Nc2ccc(Cl)c(-c3ccccn3)c2)c(Cl)c1 [Vismodegib],2.45,0.888
Cc1nc2c([nH]1)CCN(C(=O)c1ccc(NC(=O)c3ccccc3-c3ccccc3)cc1)c1ccccc1-2.Cl [Conivaptan hydrochloride],3.25,0.375
